# PubChem BioAssay (NCATS)
# Inconclusive results are not listed. A number with no mark means an inactive call. Activity calls are given as the source filed them. Calls follow the shape of the dose curve; as a rule, active = well fitted curve in the direction sought with a large enough effect; inconclusive = small, poorly fitted or top-dose-only effect, or another doubt; inactive = no such curve, though single readings can be large; an effect the other way counts as inactive or inconclusive.
# Assays:
# [1] = BET inhibitor-based combinations targeting novel dependencies in MECOM-rearranged (r) AML: SET-2 cell line (AID 2202231); details: SET-2 AML cells viability, CellTiter-Glo luminescence, 48 h; viability: active compounds read low, concentration not given here; also: nearly all actives have a fitted effect of over 35% in size;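 as to viability: plate controls were DMSO treated cells for no effect and wells without cells for full effect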
# Procedure, shortened: (§1)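 500 cells/well; 11-pt dose curve; 48 h, standard incubator; CellTiter-Glo luminescence after 15 min RT; DMSO/empty-well normalization; AUC plus Z-AUC (mean-centered within each line).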
# [2] = BET inhibitor-based combinations targeting novel dependencies in MECOM-rearranged (r) AML: OCI-AML3 cell line (AID 2202232); details: CellTiter-Glo luminescence, 48 h; Potency: OCI-AML3 viability; series mostly up to 46 µM; also: nearly all actives have a fitted effect of over 35% in size
# Procedure, shortened: as §1
# [3] = BET inhibitor-based combinations targeting novel dependencies in MECOM-rearranged (r) AML: MV-4-11 cell line (AID 2202233); details: MV-4-11 AML viability, CellTiter-Glo luminescence, 48 h; series mostly up to 46 µM; also: nearly all actives have a fitted effect of over 45% in size
# Procedure, shortened: (§2)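 Cells were plated at 500 per well and exposed to each drug across an 11-point dose range for 48 hr at standard incubator conditions. Viability was read by CellTiter-Glo luminescence, and activity was expressed as AUC and per-cell-line Z-transformed AUC.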
# [4] = BET inhibitor-based combinations targeting novel dependencies in MECOM-rearranged (r) AML: UCSD-AML1 cell line (AID 2202235); details: UCSD-AML1 AML cells viability, CellTiter-Glo, 48 h; series mostly up to 46 µM; also: nearly all actives have a fitted effect of over 40% in size
# Procedure, shortened: as §2
# [5] = BET inhibitor-based combinations targeting novel dependencies in MECOM-rearranged (r) AML: AML-191 cell line (AID 2202236; also: nearly all actives have a fitted effect of over 35% in size); details: AML-191 viability, CellTiter-Glo luminescence, 48 h; series mostly up to 46 µM
# Procedure, shortened: as §1
# [6] = BET inhibitor-based combinations targeting novel dependencies in MECOM-rearranged (r) AML: AML-194 cell line (AID 2202237; also: nearly all actives have a fitted effect of over 40% in size); details: AML-194 (MECOM-r AML) viability, CellTiter-Glo, 48 h; series mostly up to 46 µM
# Procedure, shortened: as §1
# [7] = BET inhibitor-based combinations targeting novel dependencies in MECOM-rearranged (r) AML: HNT-34 cell line (AID 2202234); details: HNT-34 AML viability, CellTiter-Glo luminescence, 48 h; series mostly up to 46 µM; also: nearly all actives have a fitted effect of over 35% in size
# Procedure, shortened: as §2
# Potency is read from the fitted curve at half-maximal effect.
Compound,Potency [1],Potency [2],Potency [3],Potency [4],Potency [5],Potency [6],viability [1],Potency [7]
CN(C)Cc1ccc(S(=O)(=O)n2ccc(/C=C/C(=O)NO)c2)cc1,3.72 µM (active),5.25 µM (active),2.35 µM (active),4.68 µM (active),4.17 µM (active),5.9 µM (active),,
CC(=O)NCC(=O)N1[C@@H]2CC[C@H]1c1ccc(Nc3ncc(C(F)(F)F)c(NC4CCC4)n3)cc12,4.17 µM (active),14.8 µM (active),0.0417 µM (active),0.934 µM (active),0.833 µM (active),0.662 µM (active),,
CO[C@H]1C(=O)[C@]2(C)[C@@H](OC)C[C@H]3OC[C@@]3(OC(C)=O)[C@H]2[C@H](OC(=O)c2ccccc2)[C@]2(O)C[C@H](OC(=O)[C@H](O)[C@@H](NC(=O)OC(C)(C)C)c3ccccc3)C(C)=C1C2(C)C,0.0037 µM (active),0.0026 µM (active),0.0023 µM (active),0.0023 µM (active),0.0037 µM (active),0.0042 µM (active),,
COc1ccc(Oc2cc(NCCC(F)(F)F)c3ncc(-c4ccc(C(=O)NC5CC5)c(C)c4)n3n2)c(F)c1F,,0.0235 µM (active),,,,,80.2%,417 nM (active)
COc1cc(/C=C/C(=O)CC(=O)/C=C/c2ccc(O)c(OC)c2)ccc1O,20.9 µM (active),8.33 µM (active),3.32 µM (active),13.2 µM (active),,18.6 µM (active),,
COc1cc(=C2C=c3ccccc3=N2)[nH]/c1=C/c1[nH]c(C)cc1C,4.17 µM (active),2.63 µM (active),2.35 µM (active),3.32 µM (active),2.35 µM (active),5.9 µM (active),,
Cc1ccc(C(=O)N(CCCN)[C@@H](c2nc3cc(Cl)ccc3c(=O)n2Cc2ccccc2)C(C)C)cc1,0.105 µM (active),0.0295 µM (active),0.0417 µM (active),0.0263 µM (active),0.0417 µM (active),0.0468 µM (active),,
CN(C)C[C@@H]1CCn2cc(c3ccccc32)C2=C(C(=O)NC2=O)c2cn(c3ccccc23)CCO1,8.33 µM (active),20.9 µM (active),0.417 µM (active),,7.42 µM (active),,,
O=C(NO)c1cnc(N2C[C@H]3C[C@@H]2CN3c2cc(C(F)(F)F)ccn2)nc1,2.35 µM (active),3.72 µM (active),,3.72 µM (active),4.17 µM (active),,,3720 nM (active)
CC#CC(=O)N1CC[C@@H](n2c(=O)n(-c3ccc(Oc4ccccc4)cc3)c3c(N)ncnc32)C1,,inactive,10.5 µM (active),inactive,,inactive,83.2%,
COC1CC(C(=O)c2ccc3c(N)ncc(-c4ccc(-c5cnn(C)c5)cc4)c3n2)C1 (configuration not stated),,8.33 µM (active),2.95 µM (active),,,11.8 µM (active),92.9%,
COc1ccc(S(=O)(=O)N2CCc3cccc(-c4ccncc4)c32)cc1,1.66 µM (active),1.05 µM (active),1.18 µM (active),,1.05 µM (active),0.934 µM (active),,
Nc1nc(F)nc2c1ncn2[C@@H]1O[C@H](COP(=O)(O)O)[C@@H](O)[C@@H]1O,3.72 µM (active),20.9 µM (active),11.8 µM (active),1.18 µM (active),3.32 µM (active),4.17 µM (active),,
CC(C)n1ncnc1-c1cn2c(n1)-c1ccc(O[C@@H](C)C(N)=O)cc1OCC2,,2.35 µM (active),,5.25 µM (active),,,99%,18600 nM (active)
CC(=O)Nc1cc(Oc2ccc3c(nc(Nc4ccc(F)cc4F)n3C)c2C)ccn1,0.209 µM (active),0.934 µM (active),,0.235 µM (active),,,,118 nM (active)
C[C@@H](Oc1cc(C(=O)Nc2ccc(C(=O)N3CCN(C)CC3)cc2)nnc1N)c1c(Cl)ccc(F)c1Cl,18.6 µM (active),5.9 µM (active),1.66 µM (active),1.18 µM (active),0.934 µM (active),0.934 µM (active),,
Nc1cc(C(F)(F)F)c(-c2nc(N3CCOCC3)nc(N3CCOCC3)n2)cn1,9.34 µM (active),3.72 µM (active),3.72 µM (active),0.934 µM (active),2.63 µM (active),2.35 µM (active),,
N#Cc1ccc(C(c2ccc(C#N)cc2)n2cncn2)cc1,,inactive,,inactive,inactive,,96.2%,inactive
